# PAFAH2 inh – inhibitors of human PAFAH2; Q99487; recombinant PAFAH2, FP-rhodamine activity probe, fluorescence polarization; inhibition, % at 3.39 µM; 340,000 tested, 0.99% active; AID 492956;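 active = inhibition above the mean over all tested compounds plus 3 SD, cut at about 30% in these data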;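 note: inhibitors block probe labeling of enzyme so polarization drops; 0% = enzyme with DMSO and 100% = wells lacking PAFAH2 protein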
# Fam108B inh – counter-screen for RBBP9 inhibitors: inhibitors of mouse Fam108B. recombinant Fam108B, FP-Rh probe fluorescence polarization. inhibition, % at 9.51 µM. 300,000 tested, 0.33% active. AID 1947;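 active = inhibition above the screen mean inhibition plus 3 SD, computed separately per campaign, cut at about 18% in these data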;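 note: inhibitors lower polarization as less probe binds the enzyme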
# PAFAH1B2 inh – inhibitors of human PAFAH1B2 | P68402 | recombinant PAFAH1B2, FP-rhodamine activity probe, fluorescence polarization | inhibition, % at 3.39 µM | 340,000 tested, 1.2% active | AID 492953;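 active = inhibition above the mean of all tested compounds plus 3 SD, cut at about 24% in these data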;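 note: 0% = enzyme with DMSO and 100% = wells lacking PAFAH1B2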
# PAFAH1B3 inh – PAFAH1B3 (human) inhibition; AID 492972; inhibition, % at 3.39 µM; recombinant PAFAH1B3, FP-rhodamine probe, fluorescence polarization; 340,000 tested, 0.28% active;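 active = inhibition above the screen-wide average of all tested compounds plus 3 SD, cut at about 25% in these data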;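 note: 0% = enzyme with DMSO only and 100% = wells lacking PAFAH1B3 protein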
# PME-1 primary – blocks human protein phosphatase methylesterase 1; recombinant PME-1, FP-Rh probe fluorescence polarization; inhibition, % at 5.9 µM; 320,000 tested, 0.53% active; AID 2130;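 active = inhibition above the campaign mean of all compounds plus 3 SD, cut at about 26% in these data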;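 note: competitive labeling of PME-1 active site by serine hydrolase directed probe; 0% = PME-1 with DMSO and 100% = wells lacking PME-1 enzyme; inhibitors block probe labeling so polarization falls and inhibition rises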
# pPAFAH FP inh – pPAFAH (human) enzyme inhibition. Q13093. recombinant pPAFAH, FP-rhodamine probe fluorescence polarization. inhibition, % at 3.39 µM. 330,000 tested, 1.5% active. AID 463082;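 active = inhibition above the mean inhibition across the screen plus 3 SD, cut at about 25% in these data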;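 note: inhibitors block binding of the rhodamine activity-based probe so polarization drops; 0% = enzyme with DMSO and 100% = wells lacking pPAFAH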
# Target sequence (Q13093 whole entry, looked up): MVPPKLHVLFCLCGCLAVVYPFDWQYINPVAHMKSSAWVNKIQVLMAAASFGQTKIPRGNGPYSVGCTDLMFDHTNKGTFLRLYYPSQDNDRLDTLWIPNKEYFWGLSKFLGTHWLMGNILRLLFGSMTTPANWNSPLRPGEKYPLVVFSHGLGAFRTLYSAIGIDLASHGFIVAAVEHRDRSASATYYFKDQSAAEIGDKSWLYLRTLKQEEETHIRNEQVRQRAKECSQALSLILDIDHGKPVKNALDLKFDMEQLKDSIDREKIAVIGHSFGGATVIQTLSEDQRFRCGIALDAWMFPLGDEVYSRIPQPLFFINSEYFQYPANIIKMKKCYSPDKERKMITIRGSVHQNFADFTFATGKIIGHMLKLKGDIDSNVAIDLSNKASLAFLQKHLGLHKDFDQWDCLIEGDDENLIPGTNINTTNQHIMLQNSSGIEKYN
# An asterisk follows results filed as active; / = no result given. Hits are enriched below; roughly 2.9% of the tested compounds scored in any of these assays.
SMILES,PAFAH2 inh,Fam108B inh,PAFAH1B2 inh,PAFAH1B3 inh,PME-1 primary,pPAFAH FP inh
COCCCN1CN=C(Nc2nc3ccccc3o2)NC1,0,2,0,-1,-4,3
NC1=NC(=O)/C(=C/c2cn(CCC(=O)O)nc2-c2ccc(Cl)cc2)S1,5,-3,50*,6,-5,1
C[C@@H]1CN([C@H](C)CO)C(=O)c2cc(NS(=O)(=O)c3cccs3)ccc2O[C@H]1CN(C)Cc1ccccc1,2,/,3,8,/,7
O=C(CN1C(=O)CCSc2ccc(S(=O)(=O)N3CCOCC3)cc21)Nc1cccc(F)c1,5,0,-2,-2,0,7
Cc1ccccc1-c1nc2ccccc2[nH]1,2,1,1,6,6,2
COc1ccc(C(=O)O)cc1S(=O)(=O)N1CCCc2ccccc21,-1,0,26*,6,2,3
CC(=O)c1sc(N/N=C\c2ccc(Br)cc2)nc1C,-1,1,3,10,27*,6
O=C(COC(=O)CC1CCCC1)Nc1ccc(OC(F)F)cc1,62*,-9,1,3,4,28*
COc1ccccc1NC(=O)CCC(=O)Nc1nnc(C(F)(F)F)s1,-8,0,2,3,89*,-1
COC(=O)c1cccc(NC(=O)Cc2coc3cc(OC)ccc23)c1,-1,0,1,2,-7,3
CN(Cc1ccccc1)C(=O)COC(=O)COc1ccc(C#N)cc1,2,0,-3,3,6,33*
O=C(NN=Cc1cc(Br)c(O)c(Br)c1)c1ccccc1NS(=O)(=O)c1cccs1,11,/,4,30*,/,31*
C[C@H]1COC(=O)[C@@H](Cc2ccc(F)cc2)CC/C=C/C[C@H](CC(=O)N(CCO)Cc2ccccc2)C(=O)N1,-7,/,25*,-2,/,1
CNc1ccc(Br)cc(C(=O)/C=C/c2ccc(OC)cc2OC)c1=O,13,12,2,18,1,25*
CCOC(=O)c1sc2cc([N+](=O)[O-])cc(SCCO)c2c1N,-8,-1,-5,4,-7,3
O=C(O)c1cc(NN=Nc2cccc([N+](=O)[O-])c2)cc([N+](=O)[O-])c1,10,4,7,9,9,27*
Cc1ccc(C(=O)NC(=S)N2CCN(c3ccc([N+](=O)[O-])cc3)CC2)cc1,-6,-1,1,3,4,2
CC(C)CC(=O)NC(c1ccccc1Cl)c1c(O)ccc2ccccc12 (stereo not given),1,9,5,17,47*,-8
O=C(O)c1oc2ccccc2c1CSc1ccccn1,2,-3,4,0,1,4
CCc1ccc(NC(=S)N2CCCCCCC2)cc1,-5,0,3,7,3,2
CN(C)CCOC1c2ccccc2CCc2ccc3ccccc3c21 (stereo not given),3,1,2,-2,3,0
Nc1c(C(=O)NCc2ccccc2)sc2nc(N3CCOCC3)c3c(c12)CCCC3,6,8,4,-9,5,27*
CCCN1CCC(=NNC(=O)c2ccc(Br)o2)CC1,3,4,-2,-2,-6,3
Cc1cccc(C(=O)O/N=C/c2ccc(Br)cc2)c1,73*,-3,37*,0,-10,18
S=c1[nH]cnc2sc(-c3ccccc3)cc12,1,3,46*,-6,2,2
SMILES,PAFAH2 inh,Fam108B inh,PAFAH1B2 inh,PAFAH1B3 inh,PME-1 primary,pPAFAH FP inh
CCOC(=O)CCNC(=O)N1CCCC(Cc2ccccc2)(C(=O)OCC)C1 (stereo not given),-6,3,-1,5,-1,5
C=CCn1c(SCC(=O)c2ccc(O)c(O)c2)nnc1-c1ccccc1OC,22,2,7,13,2,27*
Cc1ccc2c(c1)c1c3n2CC(=C2C(=O)OC(C)(C)OC2=O)NC3CCC1 (stereo not given),22,8,3,13,4,29*
O=C(CCn1nnc2ccccc21)NNC(=O)C1CCCCC1,-1,-2,1,4,3,25*
Cc1ccc(S(=O)(=O)N(Cc2cccc(F)c2)C(=O)N2CCN(C)CC2)cc1,1,2,3,6,5,6
C=CCOc1c(OC)cc(/C=N/Nc2cccc(C(=O)O)c2)c(Br)c1Br,24,25*,3,5,46*,14
CCOC(=O)C1CCN(Cc2cc(=O)oc3c(C)c(C)ccc23)CC1,4,-5,-2,10,4,4
O=C(CN1C(=O)C2CC=CCC2C1=O)Nc1nnc(C2CC2)s1 (stereo not given),6,/,-6,-1,-4,3
O=C(CSCc1ccco1)c1ccc(Cl)s1,/,5,/,/,-6,25*
CC(C)[C@H](NC(=O)c1cccc(CN(Cc2ccccc2)C(=O)/C=C/c2ccccc2)c1)C(=O)O,6,0,-4,-5,-10,-5
NCCc1c(-c2ccccc2)n(-c2ccccc2)c2ccccc12,-5,/,-1,-4,/,/
O=C(N/N=C/c1c(O)ccc2ccccc12)c1cccnc1,11,5,20,25,10,25*
COc1ccc(CCNC(=O)C2CCCN2S(=O)(=O)c2cccc3nsnc23)cc1OC (stereo not given),4,-3,-2,5,-2,7
Cc1cccc(NC(=S)NCc2ccc(F)cc2)c1C,-2,-2,11,3,3,0
CN(C(=O)COC(=O)c1ccc(Cl)c(S(=O)(=O)N2CCCCCC2)c1)C1CCS(=O)(=O)C1 (stereo not given),4,/,3,2,/,1
CCCCn1c(N)c(N(CCC(C)C)C(=O)C2CC(=O)N(c3ccc(OC)cc3OC)C2)c(=O)[nH]c1=O (stereo not given),2,-1,0,-1,3,1
O=C(O)c1ccc(NC2=C/C(=N/S(=O)(=O)c3ccccc3)c3ccccc3C2=O)cc1,48*,/,30*,63*,/,/
O=Cc1ccc(C(=O)OCC(=O)NCCC2=CCCCC2)cc1,23,2,-2,1,2,7

# High-throughput results as filed in PubChem BioAssay.
